Bioassay records deposited in PubChem by National Center for Advancing Translational Sciences (NCATS).
An excerpt weighted towards active compounds, which were near 7.3% of everything screened.
HCMV antiviral: human cytomegalovirus inhibition; HFF cells, HCMV-luciferase reporter, 72 h; active compounds read low; activity change, negative = inhibition, % at 57.5 µM; 4.5% of 410,000 active; in the data active means activity change below about -60%; inconclusive means no clear call, values can overlap the other calls; inactive means above about -39%
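Inhibition of viral replication was scored as loss of reporter luminescence in HFFs infected with HCMV-luciferase (MOI 1 PFU/cell) for 72 h; compounds tested at 2 doses, normalized to buffer and Salinomycin controls.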
AmpC detergent: inhibitors of E. coli AmpC beta-lactamase with detergent | Potency, µM (series often up to 114 µM), for the others: top-dose activity change, negative = inhibition, most hits filed as inhibitors | 0.041% of 370,000 active | AID 485294 | AmpC hydrolysis of nitrocefin, absorbance 480 nm, 0.01% Triton;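 further: potency means the concentration at half of the fitted maximal effect; 0% = no-compound wells and -100% = no-enzyme wells; nearly all actives have a fitted effect of over 25% in size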
Target sequence (P00811 whole entry, looked up): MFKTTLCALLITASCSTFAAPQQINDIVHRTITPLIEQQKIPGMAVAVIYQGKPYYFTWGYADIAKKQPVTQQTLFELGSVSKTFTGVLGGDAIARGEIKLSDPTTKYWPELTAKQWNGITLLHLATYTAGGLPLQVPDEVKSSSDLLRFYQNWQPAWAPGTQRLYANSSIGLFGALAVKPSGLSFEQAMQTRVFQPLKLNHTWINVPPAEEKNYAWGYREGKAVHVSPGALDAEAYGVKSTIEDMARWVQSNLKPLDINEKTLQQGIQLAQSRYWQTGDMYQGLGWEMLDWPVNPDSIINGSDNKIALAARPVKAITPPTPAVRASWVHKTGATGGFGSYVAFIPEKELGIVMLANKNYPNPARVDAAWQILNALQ
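AmpC (5.3 nM in the dispensed reagent) in 20 mM phosphate pH 7.0 with 0.01% (detergent screen) or 0.0001% Triton X-100 was preincubated with compounds for 15 min at room temperature. Nitrocefin was then added from an 800 uM solution, and hydrolysis was followed at 480 nm.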
FMDV antiviral: foot and mouth disease virus antiviral activity. Potency, µM (highest dose often 57.9 µM), for the others: at the top dose activity change, negative = inhibition, hits mostly inhibitors. FMDV antiviral cell-based qHTS. AID 1159524. 1.2% of 410,000 active; calls by dose curve; tested in HEK293T cells; further: read-out not given here; potency means the concentration at half of the fitted maximal effect; nearly all actives have a fitted effect of over 45% in size
AmpC no deterg: inhibitors of E. coli AmpC beta-lactamase without detergent. AmpC nitrocefin hydrolysis, absorbance 480 nm, 0.0001% Triton. 0.52% of 330,000 active. Potency, µM (series often up to 57.1 µM), for the others: at the highest dose activity change, negative = inhibition, actives largely listed as inhibitors;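 further: potency means the concentration at half of the fitted maximal effect; plate controls were no compound for no effect and no enzyme for full effect; nearly all actives have a fitted effect of over 20% in size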
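AmpC (5.3 nM in the dispensed reagent) in 20 mM phosphate pH 7.0 with 0.01% (detergent screen) or 0.0001% Triton X-100 was preincubated with compounds for 15 min at room temperature. Nitrocefin was then added from an 800 uM solution, and hydrolysis was followed at 480 nm.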
HCV inh: blocks hepatitis C virus; Potency, µM (top dose mostly 41.8 µM), without a hit: at the highest dose activity change, negative = inhibition, hits mostly inhibitors; Huh7.5.1 HCVcc-Cre infection, luciferase reporter, 44 h; 3.4% of 340,000 active; further: potency means the concentration at half of the fitted maximal effect
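Infectious HCVcc-Cre (~0.5 moi) was added to cells just after compound, with cells seeded 4 h earlier at 1,000 per well. Luciferase activity after 44 h culture reported infection; substrate was incubated 15 min at room temperature before reading.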
Starred values were filed as active, the others as inactive; [ ] = dose if it differs, or a comment. Unless noted, the call rests on the fitted dose curve; in most records, active means well fitted curve in the direction sought with a large enough effect; inconclusive means small, poorly fitted or top-dose-only effect, or another doubt; inactive means no such curve, though single readings can be large; an effect the other way counts as inactive or inconclusive. Unless noted, on the % scale 0 is the no-effect control and ±100 the full control effect.

What do the screens show for `CC(C)C(NC(=O)c1ccccc1F)C(=O)NCC(c1ccco1)N1CCCCC1` (stereo not drawn)?
HCMV antiviral: -64*; FMDV antiviral: 2%; AmpC no deterg: -8%; HCV inh: 0%

What do the screens show for `O=C(NC(=S)Nc1ccc(CN2CCOCC2)cc1)c1cc2ccccc2o1`?
HCMV antiviral: -70*; AmpC detergent: inconclusive; FMDV antiviral: 9%; AmpC no deterg: -16%; HCV inh: -9%

How did COc1cc(=O)n2c(c1C(=O)NC(C)c1ccco1)CCN(Cc1ccccc1Cl)CC2 (stereo not drawn) do in these assays?
FMDV antiviral: -6%

How did COc1ccc(NC(=O)C/C(C)=N/NC(=O)C2CCCCC2)c([N+](=O)[O-])c1 do in these assays?
HCMV antiviral: -7; AmpC detergent: -2%; FMDV antiviral: -3%; AmpC no deterg: 2%; HCV inh: -15%

What do the screens show for `COc1ccc(-c2nc3c4ccccc4n(CC(=O)N4CCN(c5ccccc5OC)CC4)c(=O)n3n2)cc1`?
HCMV antiviral: 21; AmpC detergent: 2%; FMDV antiviral: 15%

Results for COc1ccc(CN2CCOc3ccc(CN4CCC(O)CC4)cc3C2)c(OC)c1OC ?
FMDV antiviral: -6%

How did CS(=O)(=O)c1ccc2nc(NC(=O)Nc3ccc(Cl)c(Cl)c3)sc2c1 do in these assays?
HCMV antiviral: -38; AmpC detergent: 1%; FMDV antiviral: -19%; AmpC no deterg: -13%; HCV inh: -3%

Results for Cc1cccn2c(Nc3ccccc3)c(-c3cccs3)nc12 ?
HCMV antiviral: -61*; AmpC detergent: 12%; FMDV antiviral: -7%

What do the screens show for `COc1cccc(C2CC(=O)Nc3c2c(=O)[nH]c2ncnn32)c1OC` (stereo not drawn)?
HCMV antiviral: 14; AmpC detergent: -2%; FMDV antiviral: -7%

Results for Cc1ccc(N2CCN(c3nc4ccc(C)cc4n4nnnc34)CC2)c(C)c1 ?
HCMV antiviral: -1; AmpC detergent: 13%; FMDV antiviral: -4%

Results for CC(=O)c1ccccc1OCCCOc1cccc2cccnc12 ?
HCMV antiviral: -83*; FMDV antiviral: -18%; HCV inh: inconclusive

How did O=C(CCCC(=O)c1ccc(F)cc1)c1ccc(F)cc1 do in these assays?
HCMV antiviral: -80*; AmpC detergent: -15%; FMDV antiviral: 55%; AmpC no deterg: -10%; HCV inh: 0%

How did Nc1nc(-c2ccc(-c3ccccc3)cc2)cs1 do in these assays?
HCMV antiviral: -1; AmpC detergent: -1%; FMDV antiviral: 9%; AmpC no deterg: -24%; HCV inh: 10µM*

Results for O=C(Nc1cccc(C(F)(F)F)c1)c1ccc2snnc2c1 ?
HCMV antiviral: -20; AmpC detergent: 16%; FMDV antiviral: -9%

How did CN(CCOc1ccc(Cl)cc1)C(=O)c1ccccc1SCC(=O)N1CCCC1 do in these assays?
HCMV antiviral: inconclusive; AmpC detergent: 1%; FMDV antiviral: inconclusive; AmpC no deterg: 203%; HCV inh: 10µM*

What do the screens show for `Cc1ccc2c(c1)C(c1ccc(F)cc1)N(C(=O)c1cccc(C(F)(F)F)c1)CC(=O)N2` (stereo not drawn)?
HCMV antiviral: -107*; AmpC detergent: -5%; FMDV antiviral: 23%

Results for COc1ccc(CNC(=O)c2sc(=O)n(Cc3ccc(-c4ccccc4)cc3)c2C)cc1OC ?
HCMV antiviral: inconclusive; FMDV antiviral: 16µM*

Results for OCC1(CCOc2ccccc2)CCN(CCCn2cccn2)CC1 ?
HCMV antiviral: 6; AmpC detergent: -14%; FMDV antiviral: -7%; AmpC no deterg: -10%; HCV inh: 10%

Results for Cc1ccc(Nc2nnc(-c3ccc(C)c(S(=O)(=O)N4CCOCC4)c3)c3ccccc23)cc1 ?
HCMV antiviral: 5; AmpC detergent: 4%; FMDV antiviral: -7%

How did Cc1n[nH]c(C)c1S(=O)(=O)N1CCCC(C(=O)NCc2cccs2)C1 (stereo not drawn) do in these assays?
HCMV antiviral: -6; AmpC detergent: -9%; FMDV antiviral: 23%; AmpC no deterg: -11%; HCV inh: 10%

Results for O=C(N=Nc1c(O)[nH]c2ccccc12)c1cccc(S(=O)(=O)N2CCCCC2)c1 ?
HCMV antiviral: -4; AmpC detergent: 0%; FMDV antiviral: -9%; AmpC no deterg: -2%; HCV inh: 4%

Results for Cc1ccc(N(C(=O)c2csnn2)C(C(=O)NC2CCCCC2)c2ccncc2)cc1 (stereo not drawn) ?
HCMV antiviral: -64*; AmpC detergent: 3%; FMDV antiviral: -1%; AmpC no deterg: 14%; HCV inh: -3%

Results for COc1cccc(OCc2nnc(-c3cccs3)o2)c1 ?
HCMV antiviral: -77*; AmpC detergent: -2%; AmpC no deterg: -18%

Results for COc1ccc(CNc2nc(-c3cccc(NS(C)(=O)=O)c3)nc3ccccc23)c(OC)c1 ?
FMDV antiviral: 10%

Results for CCN(CC)CCNC(=O)c1ccc(NC(=O)c2ccc(COc3ccccc3)cc2)cc1 ?
HCMV antiviral: inconclusive; AmpC detergent: 4%; FMDV antiviral: -6%; AmpC no deterg: -22%; HCV inh: 11µM*

How did Cc1ccc(C(=O)Nc2ccncc2)c(C)c1 do in these assays?
HCMV antiviral: inconclusive; AmpC detergent: -15%; FMDV antiviral: -1%; AmpC no deterg: 2%; HCV inh: inconclusive

How did CCOc1ccc(NC(=O)CS(=O)CC(=O)N(CC(=O)NC(C)(C)C)C2CCCC2)cc1 (stereo not drawn) do in these assays?
HCMV antiviral: -12; AmpC detergent: -11%; FMDV antiviral: 8%; AmpC no deterg: 1%; HCV inh: 1%

How did O=C(c1c[nH]c2ccccc12)C(Cl)c1ccccc1 (stereo not drawn) do in these assays?
HCMV antiviral: -100*; AmpC detergent: -7%; FMDV antiviral: inconclusive; AmpC no deterg: -40%; HCV inh: -28%

How did Oc1cc(Nc2cccnc2)cc2cccnc12 do in these assays?
HCMV antiviral: -98*; AmpC detergent: -13%; FMDV antiviral: -14%; AmpC no deterg: -21%

How did COCCCNC(=O)CSC1=Nc2ccccc2C2=NC(c3ccccc3)C(=O)N12 (stereo not drawn) do in these assays?
HCMV antiviral: -64*; AmpC detergent: 1%; FMDV antiviral: 19%; AmpC no deterg: -4%; HCV inh: 16%

How did CCc1ccc(NC(=O)c2ccc(F)c(S(=O)(=O)N3CCc4ccccc4C3)c2)cc1 do in these assays?
HCMV antiviral: -68*; AmpC detergent: -3%; FMDV antiviral: -30%

What do the screens show for `O=C(NCCS(=O)(=O)NCC1CCCO1)c1ccccc1` (stereo not drawn)?
HCMV antiviral: -28; AmpC detergent: inconclusive; FMDV antiviral: -9%; AmpC no deterg: -7%; HCV inh: 4%[8.37 µM]
